Common to all, as to assay: Euclidean distance of Cell Painting phenotypic profile (signed KS, 77 features) to DMSO centroid (dimensionless distance); 5 or 10 uM (library dependent); higher = stronger phenotypic change vs DMSO (phenoactivity)
Holding throughout (details): 48 h

Test [1] relates to 786-O. The method, boiled down:
(§1)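 Five cancer lines, together with a healthy fibroblast line, received library compounds for 48 h at a library-dependent 10 or 5 uM and 0.1% DMSO final. Harmony then derived 77 features from confocal 20X images (9 fields/well) of the stained cells, scoring each as a signed Kolmogorov-Smirnov statistic against same-plate vehicle wells. After plate-position correction, correlation weighting and replicate averaging at the top dose, phenoactivity was taken as each profile's Euclidean distance to the median vehicle profile.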

For test [2], the system named is A549. The method, boiled down: as §1
Test [3] concerns DU145. The method in brief: as §1
Test [4] relates to FB. The method, boiled down: as §1
Test [5] relates to HEPG2. The method in brief:
as §1

In test [6] the test system is OVCAR4. The method in brief: as §1

Counter-ions that a name gives are not always drawn.

With `O=c1c2ccccc2oc2ccccc12` [Xanthone], the Euclidean distance worked out at 1 in test [1]; 1.28 in test [2]; 1.24 in test [3]; 1.02 in test [4]; 0.607 in test [5]; 1.14 in test [6].
Turning to `CN1CCN(c2ccc(OC(F)(F)F)c(Nc3ncc4c(n3)-c3c(c(C(N)=O)nn3CCO)CC4)c2)CC1`, the Euclidean distance in test [1] was 2.75; in test [2], 4.08; in test [3], 3.85; in test [4], 3.73; in test [5] it was 2.82; in test [6] it was 3.67.
For `CNC1(C)C2CCC(C2)C1(C)C` (centres undefined) [Mecamylamine Hydrochloride], the Euclidean distance in test [1] was 1.04; in test [2], 0.418; in test [3], 0.617; in test [4], 1.01; in test [5] it was 0.384; in test [6], 1.18.
Turning to `COc1cc(Nc2ncc3c(n2)-c2ccc(Cl)cc2C(c2c(F)cccc2OC)=NC3)ccc1C(=O)O` [Alisertib (MLN8237)], the Euclidean distance is 2.85 in test [1]; 3.22 in test [2]; 2.99 in test [3]; 3.08 in test [4]; 2.23 in test [5]; 2.8 in test [6].
As to `NCC(=O)CCC(=O)O` [5-Aminolevulinic acid HCl], the Euclidean distance turned out to be 1.2 in test [1]; 0.994 in test [2]; 1.81 in test [3]; 1.12 in test [4]; 1.61 in test [5]; 2 in test [6].
`CN1CCN(C2=Nc3cc(Cl)ccc3Nc3ccccc32)CC1` [Clozapine]: the Euclidean distance in test [1] came to 1.75; in test [2], 1.56; in test [3] it was 1.21; in test [4] it was 0.901; in test [5], 1.03; in test [6], 1.34.
Consider `CC(=O)[C@H]1CC[C@H]2[C@@H]3C[C@H](C)C4=CC(=O)CC[C@]4(C)[C@H]3[C@@H](O)C[C@]12C` [Medrysone], for which the Euclidean distance is 1.22 in test [1]; 1.8 in test [2]; 1.96 in test [3]; 1.72 in test [4]; 0.963 in test [5]; 1.81 in test [6].
Consider `COc1cc2c(Nc3ccc(NC(=O)c4ccccc4)cc3)ncnc2cc1OCCCN1CCOCC1`, for which the Euclidean distance turned out to be 2.71 in test [1]; 3.81 in test [2]; 3.11 in test [3]; 2.7 in test [4]; 1.92 in test [5]; 3.02 in test [6].
Consider `CC(C)(C#N)c1cc(Cn2cncn2)cc(C(C)(C)C#N)c1` [Anastrozole], for which the Euclidean distance in test [1] came to 1.11; in test [2] it was 0.727; in test [3] it was 0.702; in test [4], 0.902; in test [5], 0.572; in test [6] it was 1.41.
On to `COc1ccc(C[C@H](NC(=O)[C@H](C)NC(=O)CN2CCOCC2)C(=O)N[C@@H](Cc2ccccc2)C(=O)[C@@]2(C)CO2)cc1`, for which the Euclidean distance stood at 5.28 in test [1]; 4.5 in test [2]; 5.11 in test [3]; 5.13 in test [4]; 5.18 in test [5]; 6.2 in test [6].
Take `N=C(NCCCCCCNC(=N)NC(=N)Nc1ccc(Cl)cc1)NC(=N)Nc1ccc(Cl)cc1` [Chlorhexidine]: the Euclidean distance in test [1] came to 2.05; in test [2], 3.54; in test [3], 1.97; in test [4] it was 2.12; in test [5], 2.92; in test [6], 3.25.
In the case of `NC(=O)/C(=C/n1cnc(-c2cc(C(F)(F)F)cc(C(F)(F)F)c2)n1)c1cncnc1` [Eltanexor (KPT-8602)], the Euclidean distance in test [1] is 2.1; in test [2], 3.48; in test [3] it was 2.69; in test [4], 4.12; in test [5], 2.35; in test [6], 3.66.
`COc1cc2c3cc1Oc1c(OC)c(OC)cc4c1[C@@H](Cc1ccc(O)c(c1)Oc1ccc(cc1)C[C@@H]3N(C)CC2)N(C)CC4` [Berbamine]: the Euclidean distance in test [1] was 2.93; in test [2], 3.17; in test [3] it was 2.1; in test [4], 3.91; in test [5] it was 2.29; in test [6], 2.64.
For `O=C(c1ccc(NS(=O)(=O)c2cccc3cccnc23)cc1)N1CCN(CC2CC2)CC1` [Mitapivat], the Euclidean distance in test [1] was found to be 1.26; in test [2], 0.913; in test [3], 1.1; in test [4], 1.04; in test [5], 1.09; in test [6], 1.47.
For the compound `Cn1c(=O)c(F)c(Nc2ccc(I)cc2F)c2c(=O)n(C[C@@H](O)CO)cnc21`, the Euclidean distance was determined as 3.48 in test [1]; 2.45 in test [2]; 3.23 in test [3]; 4.03 in test [4]; 2.21 in test [5]; 2.01 in test [6].
Take `Nc1ncnc2c1ncn2[C@@H]1O[C@H](CO)[C@@H](O)[C@@H]1O` [Vidarabine monohydrate]: the Euclidean distance in test [1] is 0.895; in test [2] it was 1.22; in test [3] it was 0.966; in test [4], 0.665; in test [5], 1.66; in test [6], 1.18.
Turning to `CO[C@@]1(NC(=O)CSC[C@@H](N)C(=O)O)C(=O)N2C(C(=O)O)=C(CSc3nnnn3C)CS[C@@H]21` [Cefminox Sodium], the Euclidean distance stood at 1.29 in test [1]; 0.521 in test [2]; 2.14 in test [3]; 1.02 in test [4]; 0.714 in test [5]; 1.32 in test [6].
On to `CNC[C@H](O)c1ccc(O)c(O)c1` [Epinephrine HCl], for which the Euclidean distance amounted to 1.19 in test [1]; 0.611 in test [2]; 0.9 in test [3]; 0.733 in test [4]; 0.644 in test [5]; 0.893 in test [6].
Regarding `Cc1ccc2c(Cl)cc(Cl)c(O)c2n1` [Chlorquinaldol], the Euclidean distance in test [1] was 2.59; in test [2] it was 2.3; in test [3] it was 1.54; in test [4], 2.53; in test [5], 2.09; in test [6], 2.94.
On to `OCC1OC(OC2OC(CO)C(O)C(O)C2O)C(O)C(O)C1O` [D-(+)-Trehalose Anhydrous], for which the Euclidean distance in test [1] is 1.42; in test [2] it was 1.05; in test [3], 1.04; in test [4] it was 1.26; in test [5], 0.946; in test [6] it was 0.855.
As for `CCCCC(CC)COC(=O)CC(C(=O)OCC(CC)CCCC)S(=O)(=O)O` (centres undefined) [Docusate Sodium], the Euclidean distance in test [1] stood at 0.771; in test [2], 0.602; in test [3], 0.942; in test [4], 1.2; in test [5] it was 0.96; in test [6], 1.25.
As for `CC(C)N1CCN(c2ccc(OCC3COC(Cn4cncn4)(c4ccc(Cl)cc4Cl)O3)cc2)CC1` (centres undefined) [Terconazole], the Euclidean distance in test [1] came to 1.82; in test [2], 2.07; in test [3], 1.88; in test [4], 1.04; in test [5] it was 0.664; in test [6], 1.06.
`C=C1CC[C@H](O)C/C1=C/C=C1\CCC[C@]2(C)[C@@H]([C@H](C)CCCC(C)(C)O)CC[C@@H]12` [Calcifediol]: the Euclidean distance is 1.61 in test [1]; 0.811 in test [2]; 0.927 in test [3]; 1.4 in test [4]; 0.618 in test [5]; 2.24 in test [6].
With `Cn1c(Cn2ccc(C(F)(F)F)c(Oc3cc(Cl)cc(C#N)c3)c2=O)n[nH]c1=O` [Doravirine (MK-1439)], the Euclidean distance turned out to be 1.23 in test [1]; 0.8 in test [2]; 1.11 in test [3]; 1.13 in test [4]; 0.593 in test [5]; 0.914 in test [6].

These data come from the supplement of paper PMC10127200.
